This note sets out measurements from PubChem BioAssay (NCATS).

Molecules are shown by their SMILES. Results filed as inconclusive are left out. Where a call stands in place of a potency, no number is given. Active and inactive are the calls of the source. The call rests on the fitted dose curve; in most records, active means well fitted cell-killing curve with a large enough effect; inconclusive means small, poorly fitted or top-dose-only effect; inactive means flat fitted curve, though single readings scatter.

The nature of the assay: Cell Viability - LYMP2-025 (AID 976). To be noted: LYMP2-025 lymphoblastoid cell viability; series mostly up to 92.2 µM. The text has this: NIH Chemical Genomics Center [NCGC]
NIH Molecular Libraries Screening Centers Network [MLSCN]
National Institutes of Environmental Health Sciences [NIEHS]
National Toxicology Program [NTP]
We have developed a 1536-well cell-based assay for quantitative high throughput screening (qHTS) against a number of cell lines to determine in vitro cytotoxicity of small molecules. This particular assay uses a human lymphoblastoid cell line (LYMP2-025) purchased from Coriell Institute for Medical Research.
NCGC Assay Protocol Summary:
The CellTiter-Glo luminescent cell viability assay (Promega) is a homogeneous method to measure the number of viable cells in culture. The end point readout of this assay is based on quantitation of intracellular ATP, an indicator of metabolic activity, using the luciferase reaction. Luciferase catalyzes the oxidation of beetle Luciferin to oxyluciferin and light in the presence of ATP. The luminescent signal is proportional to amount of ATP present.
Using the CellTiter-Glo luminescent cell viability assay, the amount of cellular ATP was measured in the lymphoblastoid cell line with complete culture medium following compound treatment for 24 hours. The assay was performed in opaque white Kalypsys 1536-well plates. In the screen, tetraoctylammonium bromide was used as positive control. Library compounds were measured for their ability to cause acute toxicity in the cell line, as reflected by a decrease in intracellular ATP levels, in a concentration-dependent manner. […] AC50 values were determined from concentration-response data modeled with the standard Hill equation.
qHTS protocol for CellTiter Glo lymphoblastoid cellular assay
[Step] [Parameter] [Value] [Description]
1. Reagent; 5 uL; 2500 lymphoblastoid cells/well
2. Time; 5 hr; 37 C incubation
4. Controls; 23 nL; Tetraoctylammonium bromide 6.4pM to 92 uM
5. Time; 24 hr; 37 C incubation
6. Reagent; 5 uL; CellTiter Glo reagent
7. Time; 30 min; Room Temperature
8. Detection; Luminescence; Viewlux plate reader
Keywords: cell viability, cytotoxicity, lymphoblastoid cell line, luminescence, NTPHTS, NTPHTS_NCGC, NIEHS, DSSTox, MLSMR, MLSCN, NIH Roadmap, qHTS, NCGC
With `CC(=O)Nc1ccc(N)cc1`, the Potency entry is “inactive”.
Then `Cc1ccc(C)o1`, with “inactive”.
`COC(=O)CCC(=O)OC`: the Potency entry was “inactive”.
Then `Cc1cccc(C)c1[N+](=O)[O-]`, with “inactive”.
`Cc1ccc(Cl)cc1N`: the Potency result is “inactive”.
In the case of `CCCOCC(C)O` (stereo not given) it was “inactive”; in that of `CCOC(=O)C(C)C(C)=O` (stereo not given), “inactive”.
In the case of `Cc1cccc2sc(N)nc12`, the Potency result is “inactive”.
On to `CCCC(Cl)CCCC(Cl)CCC(Cl)CCC(Cl)CCC(Cl)CCCC(Cl)CCC` (stereo not given), for which the Potency entry is “inactive”.
In the case of `CC/C(C)=N/O` it was “inactive”.
In the case of `CCC(C)(C)C(=O)O`, the Potency result was “inactive”.
In the case of `Nc1ccc([N+](=O)[O-])c(N)c1` it was “inactive”; in that of `CCOC(C)(C)C`, “inactive”; in that of `COCCOC(=O)c1ccccc1C(=O)OCCOC`, “inactive”.
In the case of `C/C(C=O)=C/c1ccccc1` it was “inactive”; in that of `CCC(=O)/C=C/C1C(C)=CCCC1(C)C` (stereo not given), “inactive”.
Regarding `CCCCCCC=O`, the Potency entry was “inactive”.
Consider `NS(=O)(=O)O`, for which the Potency entry was “inactive”.
In the case of `O=C1CCCCC1` it was “inactive”.
Take `O=[N+]([O-])c1cc(C(F)(F)F)ccc1Cl`: the Potency result is “inactive”.
Then `Fc1ccccc1`, with “inactive”; and `CC(O)COC(C)(C)C` (stereo not given), with “inactive”.
Then `C=C(C)C(=O)OCCCCCCCCCC`, with “inactive”.
Then `C=CCOC(=O)COCCC(C)C`, with “inactive”.
Regarding `CC(C)N(C)C`, the Potency result was “inactive”.
In the case of `CC(C)c1ccccc1` it was “inactive”.
In the case of `CCNc1cc(O)ccc1C` it was “inactive”; in that of `Nc1cccc(C(F)(F)F)c1`, “inactive”.
As for `OCCO`, the Potency entry is “inactive”.
Take `Cc1ccc2oc(=O)ccc2c1`: the Potency result was “inactive”.
Then `CCCCCCCCCCCCC1CO1` (stereo not given), with “inactive”; and `CNc1ccc([N+](=O)[O-])cc1`, with “inactive”; and `CCNS(=O)(=O)c1ccc(C)cc1`, with “inactive”.
Take `O=Cc1cccc(Br)c1`: the Potency entry is “inactive”.
In the case of `CCN(CC)c1cccc(O)c1` it was “inactive”; in that of `CCOCC(=O)O`, “inactive”.
In the case of `C[C@@H]1CC2(OC[C@]3(C)O[C@H]23)O[C@H]2C[C@@]3(C)[C@@H]4CC[C@H]5C(C)(C)C(O[C@@H]6OC[C@@H](O)[C@H](O)[C@H]6O)CC[C@@]56C[C@@]46CC[C@]3(C)[C@@H]12` (stereo not given in full), the Potency result is “inactive”.
For `O=Cc1c(Cl)cccc1Cl`, the Potency result was “inactive”.
Then `O=[N+]([O-])c1ccc(CCO)cc1`, with “inactive”; and `Cc1ccccc1C(=O)O`, with “inactive”.
